Results filed as inconclusive are left out. Entries that show only a call come without a potency. Active and inactive are the calls of the source. The call rests on the fitted dose curve; in most records, active means well fitted curve in the direction sought with a large enough effect; inconclusive means small, poorly fitted or top-dose-only effect, or another doubt; inactive means no such curve, though single readings can be large; an effect the other way counts as inactive or inconclusive.
Experiments:
[1] = target: Aldehyde dehydrogenase, mitochondrial (Homo sapiens) (UniProt P05091); test: qHTS for Inhibitors of the Aldehyde Dehydrogenase Family (ALDH2) Primary screen (AID 2061308); further: nearly all actives have a fitted effect of over 55% in size
[2] = target: Retinaldehyde dehydrogenase 3 (Homo sapiens) (UniProt P47895); test: qHTS for Inhibitors of the Aldehyde Dehydrogenase Family (ALDH1A3) Primary screen (AID 2061315)

| SMILES | Potency [1] | Potency [2] |
| --- | --- | --- |
| Cc1ccc(Cn2ncc3c4sc(C)cc4n(C)c3c2=O)c(C)c1 | inactive | inactive |
| Cc1ccc(NS(=O)(=O)c2cc3c(cc2Cl)CCC(=O)N3)cc1Cl | inactive | inactive |
| Cc1ccc(S(=O)(=O)Nc2cccc(C(=O)Nc3nc(-c4ccccc4)cs3)c2Cl)cc1 | inactive | inactive |
| CCCn1c(-c2ccc(F)cc2)nc2c(NCCN(C(C)C)C(C)C)nc(C)nc21 | inactive | inactive |
| Cc1cc(C)nc(NC(=S)N2CCN(C3=Nc4ccccc4Oc4ccccc43)CC2)c1 | inactive | inactive |
| Cc1ccc(NS(=O)(=O)c2cc3c(cc2NCC(C)(C)O)NC(=O)CC3)cc1C | inactive | inactive |
| O=C1CCc2cc(S(=O)(=O)Nc3ccc4c(c3)OCCO4)ccc2N1 | inactive | inactive |
| CC(=O)Nc1sc2c(c1-c1nc3ccccc3s1)CCS(=O)(=O)C2 | inactive | inactive |
| O=C(CCCCSc1nnc(-c2cccc3ccccc23)o1)Oc1ccc(F)cc1 | inactive | inactive |
| Cc1ccc(OCCn2c(CCNC(=O)c3ccncc3)nc3ccccc32)cc1 | inactive | inactive |
| O=C(O)c1ccc2c(c1)C(=O)N([C@H](Cc1c[nH]c3ccccc13)C(=O)O)C2=O | inactive | inactive |
| CCNC(=O)c1ccc(-c2ccc3ncnc(N4CCOCC4)c3c2)o1 | inactive | inactive |
| COc1cc(Nc2nc(-c3ccncc3)nc3ccccc23)ccc1Cl | inactive | inactive |
| CCCn1c(C)nc2c(NC(C)CN(C)C)nc(C)nc21 (stereo not given) | inactive | inactive |
| CCc1ccc(NC(=O)c2cnn3c(C)cc(-c4ccccc4)nc23)cc1 | inactive | inactive |
